In PubChem BioAssay (Tox21):
Records with an inconclusive call do not appear. The source made the active and inactive calls. Calls come from the whole dose curve; as a rule, active = well fitted cell-killing curve with a large enough effect in the repeat runs (not every such curve was filed as active); inconclusive = weak or mixed curves, or effect the other way; inactive = no such curve, though single readings can be large or run the other way.

Experiment: qHTS assay to identify small molecule antagonists of the estrogen related receptor signaling pathway with the pleiotropic PPARgamma coactivator (PGC) from Tox21 10K library - cell viability counter screen (AID 1224840); note: nearly all actives have a fitted effect of over 40% in size
Conditions: PGC/ERR reporter cells viability, CellTiter-Fluor, 17.5 h; series mostly up to 92.4 µM; viability change, negative = cytotoxic: at the top concentration
Summary of the method: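 PGC/ERR cells (2,000/well) plated 6 h, then compound-treated for 17.5 h at 37 C. Viability measured by CellTiter-Fluor fluorescence after 30 min at 37 C, multiplexed with the pathway assay.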
% is set by controls: 0 for no effect and ±100 for the full control effect; potency is the fitted concentration of half-maximal effect.

Row | SMILES | Potency | viability change, negative = cytotoxic
1 | O=C1c2ccccc2C(=O)C1c1ccc2cc(S(=O)(=O)O)cc(S(=O)(=O)O)c2n1 | 33.1 µM (active) | –
2 | CCCCCCCCCCCCN1CCOCC1 | – | 5.34% (inactive)
3 | CC(=O)c1ccc(Cl)c(Cl)c1Cl | – | 2.91% (inactive)
4 | CC(C(=O)O)c1ccc(/C=C2\CCCCC2=O)cc1 (centres undefined) | – | 1.01% [at 42.5 µM] (inactive)
5 | COC=O | – | 0.435% [at 8.39 µM] (inactive)
6 | Cc1c(N=C=O)cccc1N=C=O | – | 0.917% (inactive)
7 | CC(=O)c1cccnc1 | – | 5.14% (inactive)
8 | O=[N+]([O-])c1ccc(Cl)cc1Cl | – | 3.89% (inactive)
9 | CCCCCCCCNC | – | -7.34% (inactive)
10 | C=C(C)C(=O)OCCCCCCCCCCOC(=O)C(=C)C | – | 6.44% (inactive)
11 | Cc1cc(C)c(C)c(O)c1 | – | 7.74% (inactive)
12 | CCC(=O)O[C@]1(C(=O)COC)[C@@H](C)C[C@H]2[C@@H]3CCC4=CC(=O)C=C[C@]4(C)C3(F)[C@@H](O)C[C@@]21C (some centres undefined) | – | 12.5% [at 42.5 µM] (inactive)
13 | CCN(CC)CC(=O)OCC(=O)[C@@]1(O)CC[C@H]2[C@@H]3CCC4=CC(=O)CC[C@]4(C)[C@H]3[C@@H](O)C[C@@]21C | – | 2.92% [at 42.5 µM] (inactive)
14 | CC1=C(C)C(=O)C(CCCCC#CCCCC#CCO)=C(C)C1=O | – | -24.2% [at 42.5 µM] (inactive)
15 | C=CC(=O)OCCCCCCCCCC | – | 12% (inactive)
16 | O=C(Cl)c1ccc(F)c(Cl)c1 | – | 3.4% (inactive)
17 | O=C(NC1CCN(CCc2c[nH]c3ccccc23)CC1)c1ccccc1 | – | -10.3% [at 42.5 µM] (inactive)
18 | CCOc1ccccc1O | – | 3.85% (inactive)
19 | CCN(CCCCOC(=O)c1ccc(OC)c(OC)c1)C(C)Cc1ccc(OC)cc1 (centres undefined) | – | 0.326% [at 42.5 µM] (inactive)
20 | CC1(C)CC(O)CC(C)(C)N1[O] | – | -0.28% (inactive)

Row | SMILES | Potency | viability change, negative = cytotoxic
21 | Cc1nc2sccn2c(=O)c1CCN1CCC(=C(c2ccc(F)cc2)c2ccc(F)cc2)CC1 | – | -1.65% [at 42.5 µM] (inactive)
22 | CC(=O)S[C@H](C(=O)N[C@H]1Cc2ccccc2[C@H]2CCC[C@@H](C(=O)O)N2C1=O)C(C)C | – | 2.25% (inactive)
23 | CCOC(OCC)OCC | – | 9.93% (inactive)
24 | Cc1c(Cl)cccc1Nc1ccccc1C(=O)O | – | 16.8% [at 42.5 µM] (inactive)
25 | COC(=O)c1cc(Cl)ccc1[N+](=O)[O-] | – | 1.13% (inactive)
26 | O=C(Nc1ccc2c(c1)Cc1ccccc1-2)C(F)(F)F | – | -6.73% (inactive)
27 | O=C(OCCCCCOC(=O)c1ccccc1)c1ccccc1 | – | -5.08% (inactive)
28 | O=C1OC(=O)C2CC=CCC12 (centres undefined) | – | -4.7% (inactive)
29 | O=C1C=CCCC1 | – | -0.436% (inactive)
30 | O=C(O)CNc1ccccc1 | – | -0.527% (inactive)
31 | O=C(O)c1cccnc1Nc1cccc(C(F)(F)F)c1 | – | 0.454% [at 42.5 µM] (inactive)
32 | O=Cc1ccc([N+](=O)[O-])cc1 | – | 2.77% (inactive)
33 | O=C(O)c1cccc(C(=O)O)c1C(=O)O | – | -2.06% (inactive)
34 | O=C(Nc1ccccc1)c1cc([N+](=O)[O-])ccc1Cl | – | -23.7% (inactive)
35 | C/C=C1\[C@H]2C=C(C)C[C@]1(N)c1ccc(=O)[nH]c1C2 | – | 16.4% [at 42.5 µM] (inactive)
36 | FC(F)(Cl)C(F)(Cl)Cl | – | 1.47% (inactive)
37 | CC(CC(C#N)(c1ccccc1)C(C)C)N(C)C (centres undefined) | – | 16.1% [at 42.5 µM] (inactive)
38 | CO[C@@H]1COCC[C@@H]1N[C@@H]1CC[C@@](C(=O)N2CCc3ncc(C(F)(F)F)cc3C2)(C(C)C)C1 | – | 1.99% (inactive)
39 | CC[C@H](NC(C)C)[C@H](O)c1ccc(O)c2[nH]c(=O)ccc12 | – | 10.7% [at 42.5 µM] (inactive)
